Test results from publication PMC10163288.
A selection follows. The true hit rate is not given.

B1: il2ra_site1_2b5i_sap_7_mot_HHH_b1_05947_000000126_0001_42_56_H_._HHH_b1_05810_af2_0001_0000100008_0000001_1_0001_af2pred_0001_af2pred (protein)
chain: SSSSSEEEQRAFELYHEASRAFSNGDKERARELLEEAIELAEEAGDPKIKRELEQFLEMLSSSSS
B2: il2ra_site1_3nfp_sap_21_mot_HHH_b2_04910_af2_000000236_0001_1_18_H_._4946fae19574d7b03d9e348227509a78_0001_0001_0000300023_0000001_0_0001_af2pred_0001_af2pred (protein)
chain: SSSDEREVHKLLKEALEAALKGNPEEARELLEEAERLAKELNNPRAEHTVEKALKSFERARSSSS
B3: il2ra_site2_2erj_normal_mot_76e6e8f7232a9e65eeaab5ff8ecb4c96_0001_000000242_0001_17_31_H_._HHH_eva_0320_af2_0001_0000500007_0000001_1 (protein)
chain: SSTEEEEVRRVVEEAEELIKRGDLEEAEEVLSEAFTLVYELGDEELVILILELAHELVRLLAKSS
B4: il2ra_site2_2erj_normal_mot_af86707857d369f3e1d85dcabc5f9321_0001_000000201_0001_14_29_H_._HHH_b1_07617_0001_0001000035_0000001_1_af2pred_0001_af2pred (protein)
chain: SSSSDEEEQIERLLREARELLEEGDPERAREVVWEAAQLAAESDNEELLKEILELLREIHGSSSS
B5: il2ra_site1_2b5i_normal_mot_HHH_b1_00432_000000039_0001_1_18_H_._HHH_b1_02735_0001_0000300013_0000001_0_af2pred_dldesign_0_af2pred (protein)
chain: SSSSSSDEEIEAAEDLALQALKEKDKEKRKELLEEALRLAQKGKDAKLVAQIQELLERLKSSSSS
B6: il2ra_site2_3nfp_normal_mot_HHH_b2_04451_000000238_0001_21_37_H_._HHH_b2_00723_af2_0001_0000500044_0000001_0 (protein)
chain: SSSSDLEEEVERLIEEVERLLEEGDKHEAAQLLLEATKLVAELNNEELARILLELFELLQKSSSS
B7: il2ra_site1_3nfp_sap_8_mot_d8099cd8ef6a59b9c03de2010570d688_0001_af2_000000259_0001_37_51_H_._HHH_b2_05910_0001_0000100005_0000001_0_0001 (protein)
chain: SAEEFVKRAKELVPPELQELLERALELALKRQDPKLARLLIKAVAAIQQGDPEKAEEVLKELEER
B8: il2ra_site1_2b5i_normal_mot_HHH_b1_08745_af2_000000166_0001_39_57_H_._HHH_b1_05884_0001_0000600032_0000001_0_af2pred_dldesign_0_af2pred (protein)
chain: SSSSSPEIQKLREMFEEADRLFKAGKYEEAKELLEKALKLAKELGANLELRIIQSALEQLESSSS
B9: il2ra_site1_2b5i_sap_15_mot_1dae16775e8f4074d71d019417416b97_0001_af2_000000275_0001_1_12_H_._HHH_b2_07869_0001_0000400013_0000001_1_0001_af2pred_0001_af2pred_1 (protein)
chain: SSSSTDVAREVFRLLEEADRLARNGNPEEAEKLLREAEELAEENGNRALLKFVRAALRALSSSSS
B10: il2ra_site1_2b5i_sap_9_mot_HHH_b2_07540_af2_000000089_0001_1_16_H_._HHH_b1_01333_af2_0001_0000100003_0000001_0_0001_af2pred_0001_af2pred (protein)
chain: SSSSSSEELLELLREADELFKNGNPEEAEKVLERAEELAERNGTKSMLRSVRSMLELLRESSSSS
B11: il2ra_site1_3nfp_sap_6_mot_HHH_b2_06502_000000163_0001_42_55_H_._HEEHE_0113_0001_0000200018_0000001_0_0001 (protein)
chain: SSSSSNDEAWRLLREAYEEFKKAKSREEMRELLEEAERLARELGDERLLRDIEKWLEQMKSSSSS
B12: il2ra_site2_2erj_sap_24_mot_HHH_b1_07975_000000000_0001_41_57_H_._HHH_b1_08466_af2_0001_0000800020_0000001_0_0001_af2pred_0001_af2pred (protein)
chain: SSSSSEEEEELKEFIEELVREFGLSEEVQKELEEIARFALEQGIDEEDIKKWLKLFAEETSSSSS
B13: il2ra_site2_3nfp_normal_mot_HHH_b1_01086_af2_000000264_0001_39_53_H_._a6da1dbab15e72488587f943ddaf1f3f_0001_1_af2_0001_0000500054_0000001_0 (protein)
chain: DREELLERIVREKDPRVEELLEEIKEAKERNDEELLEKLAKRLALIAFELGDPEVFALAADLQSI
B14: il2ra_site2_3nfp_normal_mot_HHH_b1_08498_000000146_0001_21_37_H_._HHH_b1_08008_0001_0000100001_0000001_0 (protein)
chain: SSSSDEEHLEAATRLIRAAAWALNDPELERRAEELLEEIKEHGDPELKQELAELTHEAFELSSSS
B15: il2ra_site2_2erj_normal_mot_HHH_b1_05749_af2_000000086_0001_23_39_H_._HHH_b2_01918_0001_0000200007_0000001_0 (protein)
chain: SSSSDELEEEVEELLEEVRRAYEEGDLEEAYRLAVRVFALAAENNDPELQRAVTRLLEELSSSSS
B16: il2ra_site1_3nfp_sap_17_mot_0eddeacbb14b769e73e254714f31e2f9_0001_af2_000000052_0001_37_51_H_._7093d3a5e4329be201a559e39cb9bd18_0001_0001_0000800048_0000001_0_0 … (protein)
chain: SSSDEAKELAEEAIEELERLIKEGDVRAVAETIRRIAKELLELNDPEALELLQREVRKLLRSSSS
B17: il2ra_site1_2b5i_sap_17_mot_2cbe48e66a1f39b3fed734b245ab0a04_0001_000000015_0001_17_31_H_._HHH_b1_01921_0001_0000600034_0000001_0_0001_af2pred_dldesign_0_af2pre … (protein)
chain: SSSSSDVKEVLELFEEANKLFQAGKPEEAKEVLEKALEKAKALGAEAHIRIIESALEQLESSSSS
B18: il2ra_site1_3nfp_sap_12_mot_HHH_b1_07180_af2_000000260_0001_1_19_H_._HHH_b2_06317_af2_0001_0000500010_0000001_0_0001_af2pred_0001_af2pred_1 (protein)
chain: SDEELIKKLVRIAVEQNSPRLLRKILRDFERYTGDPEEAERILEELIEEVLGDPEEARRLVEEAK

target: il2ra, P01589; test: yeast display titration
Sequence (P01589 whole entry): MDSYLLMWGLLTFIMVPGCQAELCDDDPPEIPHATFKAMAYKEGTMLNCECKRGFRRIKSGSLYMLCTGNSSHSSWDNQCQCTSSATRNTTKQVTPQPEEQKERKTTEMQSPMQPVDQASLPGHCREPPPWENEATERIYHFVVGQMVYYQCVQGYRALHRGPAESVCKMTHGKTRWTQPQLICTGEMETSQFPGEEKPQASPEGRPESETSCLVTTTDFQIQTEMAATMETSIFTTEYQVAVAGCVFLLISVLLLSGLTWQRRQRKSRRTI

Apparent Kd, inactive:
B1 no binding seen
B2 no binding seen
B3 no binding seen
B4 no binding seen
B5 no binding seen
B6 no binding seen
B7 no binding seen
B8 no binding seen
B9 no binding seen
B10 no binding seen
B11 no binding seen
B12 no binding seen
B13 no binding seen
B14 no binding seen
B15 no binding seen
B16 no binding seen
B17 no binding seen
B18 no binding seen
